Test results as given in PubChem BioAssay (Tox21).
Results filed as inconclusive are left out. The source made the active and inactive calls. Unless noted, calls come from the whole dose curve; as a rule, active = well fitted curve in the direction sought with a large enough effect in the repeat runs; inconclusive = weak or mixed curves; inactive = no such curve, though single readings can be large; an effect the other way counts as inactive or inconclusive.

Assays:
[1] = qHTS assay to identify aromatase inhibitors - cell viability counter screen (AID 743084);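 note: cells stimulated with testosterone during compound exposure; nearly all actives have a fitted effect of over 55% in size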
[2] = target: Aryl hydrocarbon receptor (Homo sapiens) (UniProt P35869); test: qHTS assay to identify small molecule that activate the aryl hydrocarbon receptor (AhR) signaling pathway (AID 743085);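 note: HG2L7.5c1 human HepG2 liver cells with stably integrated DRE-driven firefly reporter; series mostly up to about 70 µM; nearly all actives have a fitted effect of over 15% in size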
In short: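 Stably transfected human liver carcinoma cells (HG2L7.5c1; 20 DRE-firefly luciferase) were incubated 5 h, dosed, and kept 24 h at 37C. Agonism was scored from increased luciferase luminescence.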

[3] = qHTS assay to identify small molecule that activate the aryl hydrocarbon receptor (AhR) signaling pathway - cell viability counter screen (AID 743086);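 note: HepG2 liver cells carrying the AhR DRE luciferase reporter; series mostly up to about 70 µM; nearly all actives have a fitted effect of over 45% in size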
In short: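 HepG2-AhR-luc (HG2L7.5c1) cells, 4000/well, were preincubated 5 h at 37C, exposed to compound in qHTS format for 24 hr at 37C, then given CellTiter-Fluor for 30 min; viability was read as fluorescence in the reporter wells.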

[4] = target: Peroxisome proliferator-activated receptor gamma (Homo sapiens) (UniProt P37231); test: qHTS assay to identify small molecule agonists of the peroxisome proliferator-activated receptor gamma (PPARg) signaling pathway (AID 743094; active = well fitted activation curve with a large enough effect in the signal ratio in the repeat runs, not every such curve was filed as active; the % refers to the signal ratio)
In short: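 GeneBLAzer PPARg UAS-bla HEK293H cells carrying a stably integrated beta-lactamase reporter were pre-incubated 5 h at 37C, then exposed to compounds in DMSO for 17 h at 37C; LiveBLAzer B/G FRET substrate was added for 1 h at room temperature and fluorescence read.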

[5] = target: Peroxisome proliferator-activated receptor gamma (Homo sapiens) (UniProt P37231); test: qHTS assay to identify small molecule antagonists of the peroxisome proliferator-activated receptor gamma (PPARg) signaling pathway (AID 743191; calls by dose curve; note: series mostly up to about 63 µM; nearly all actives have a fitted effect of over 30% in size)
In short: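 GeneBLAzer PPARg UAS-bla HEK293H cells carrying a UAS-driven beta-lactamase reporter were plated at 3000 cells/well, preincubated 5 h at 37C, then given compound for 17 h at 37C; LiveBLAzer B/G FRET substrate was read after 1 h at room temperature.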

[6] = qHTS assay for small molecule agonists of the antioxidant response element (ARE) signaling pathway (AID 743202; active = well fitted activation curve with a large enough effect in the signal ratio in the repeat runs, not every such curve was filed as active; the % refers to the signal ratio)
In short: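 Compounds delivered in DMSO to ARE-bla HepG2 cells (2,000 cells/well, pre-incubated 5 h) and left 16 h at 37 C. LiveBLAzer B/G FRET substrate then added for 2 h at RT before fluorescence reading.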

[7] = qHTS assay for small molecule agonists of the antioxidant response element (ARE) signaling pathway - cell viability counter screen (AID 743203; calls by dose curve; note: nearly all actives have a fitted effect of over 55% in size)
In short: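 CellSensor ARE-bla HepG2 cells, 2,000 per well, rested 5 hrs at 37C/5% CO2, then exposed to compound in DMSO for 16 hrs; viability read as CellTiter-Glo luminescence after 30 min at room temperature, in the reporter wells.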

[8] = qHTS assay for small molecule activators of the heat shock response signaling pathway - cell viability counter screen (AID 743209); note: nearly all actives have a fitted effect of over 50% in size
In short: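 CellSensor HSE-bla HeLa cells, plated overnight at 37 C/5% CO2, were exposed to compounds in DMSO for 5 h at 37 C. Viability was then read in the same wells by CellTiter-Glo luminescence after 30 min at room temperature.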

[9] = qHTS assay for small molecule activators of the heat shock response signaling pathway (AID 743210; active = well fitted activation curve with a large enough effect in the signal ratio in the repeat runs, with a control signal flat, not every such curve was filed as active; the % refers to the signal ratio;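 note: HeLa cells with beta-lactamase reporter driven by heat shock elements; series mostly up to about 63 µM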)
In short: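 Reporter gene assay: HeLa cells stably bearing an HSE-bla construct, compound treatment 5 h at 37 C, LiveBLAzer substrate 2.5 h at RT, fluorescence intensity.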

[10] = target: Peroxisome proliferator-activated receptor delta (Homo sapiens) (UniProt Q03181); test: qHTS assay to identify small molecule agonists of the peroxisome proliferator-activated receptor delta (PPARd) signaling pathway (AID 743212; calls by dose curve)
In short: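 A PPARd-bla HEK293H line with beta-lactamase under an Upstream Activator Sequence is treated with compounds at 37 C. Substrate loading for 2 h at room temperature precedes the fluorescence measurement.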

[11] = qHTS assay to identify small molecule antagonists of the peroxisome proliferator-activated receptor delta (PPARd) signaling pathway - cell viability counter screen (AID 743213); note: nearly all actives have a fitted effect of over 50% in size
In short: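 Same-well viability: cells pre-incubated 5 h, dosed with compound plus 300 nM L165041, kept 17 h at 37 C, FRET substrate 2 h RT, then CellTiter-Glo 30 min RT and luminescence.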

[12] = target: Peroxisome proliferator-activated receptor delta (Homo sapiens) (UniProt Q03181); test: qHTS assay to identify small molecule antagonists of the peroxisome proliferator-activated receptor delta (PPARd) signaling pathway (AID 743215; active = well fitted inhibition curve with a large enough effect in the signal ratio in the repeat runs, not every such curve was filed as active; the % refers to the signal ratio;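 note: cells stimulated with agonist L165041 at 300 nM final during compound exposure; series mostly up to about 62 µM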)
In short: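 PPARd UAS-bla HEK293H cells were pre-incubated 5 h at 37 C, then given test compounds in DMSO plus agonist L165041 (300 nM final). After 17 h at 37 C, beta-lactamase FRET substrate was added; fluorescence read after 2 h at room temperature.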

[13] = qHTS assay to identify small molecule agonists of the farnesoid-X-receptor (FXR) signaling pathway - cell viability counter screen (AID 743218); note: nearly all actives have a fitted effect of over 45% in size
In short: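 FXR-UAS-bla HEK 293T cells, plated 5 h at 37 C, were exposed to compounds for 16 h at 37 C. CellTiter-Glo was then added to the same wells as the bla readout; luminescence read after 30 min at room temperature.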

[14] = qHTS assay to identify small molecule antagonists of the farnesoid-X-receptor (FXR) signaling pathway - cell viability counter screen (AID 743221; active = well fitted cell-killing curve with a large enough effect in the repeat runs, not every such curve was filed as active; note: nearly all actives have a fitted effect of over 50% in size)
In short: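 Here viability was scored by luminescence after CellTiter-Glo addition to wells already read for beta-lactamase. Prior treatment: compound plus CDCA (50 uM final), 16 h, 37 C, HEK 293T FXR-bla cells.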

[15] = qHTS assay to identify small molecule antagonists of the peroxisome proliferator-activated receptor gamma (PPARg) signaling pathway - cell viability counter screen (AID 743194); note: nearly all actives have a fitted effect of over 55% in size
In short: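 PPARg-UAS-bla HEK293H cells were plated, rested 5 h at 37 C, then treated with compounds plus rosiglitazone (50 nM final) for 17 h at 37 C; viability was then read by CellTiter-Glo luminescence after 30 min at room temperature.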

[16] = qHTS assay to identify small molecule agonists of the peroxisome proliferator-activated receptor delta (PPARd) signaling pathway - cell viability counter screen (AID 743211); note: nearly all actives have a fitted effect of over 55% in size
In short: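 In the same wells used for beta-lactamase reporter measurement, cytotoxicity is scored by CellTiter-Glo. HEK293H PPARd-bla cells receive compound for 17 h at 37C following a 5 h settling period.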

[17] = target: Bile acid receptor (Homo sapiens) (UniProt Q96RI1); test: qHTS assay to identify small molecule agonists of the farnesoid-X-receptor (FXR) signaling pathway (AID 743220; active = well fitted activation curve with a large enough effect in the signal ratio in the repeat runs, not every such curve was filed as active; the % refers to the signal ratio)
In short: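 Beta-lactamase reporter under UAS control in GeneBLAzer FXR HEK 293T cells (5000/well) measured with LiveBLAzer FRET substrate after 2 h at room temperature. Compound exposure lasted 16 h at 37C.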

[18] = target: Vitamin D3 receptor (Homo sapiens) (UniProt P11473); test: qHTS assay to identify small molecule agonists of the vitamin D receptor (VDR) signaling pathway (AID 743222; calls by dose curve)
In short: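 VDR-bla cells were plated 4 h at 37C/5% CO2, then exposed to compounds in DMSO for 16 h. After LiveBLAzer B/G FRET substrate addition and 2 h at room temperature, beta-lactamase reporter fluorescence was read.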

[19] = target: Vitamin D3 receptor (Homo sapiens) (UniProt P11473); test: qHTS assay to identify small molecule antagonists of the vitamin D receptor (VDR) signaling pathway (AID 743223; active = well fitted inhibition curve with a large enough effect in the signal ratio in the repeat runs, not every such curve was filed as active; the % refers to the signal ratio)
In short: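 Inhibition of agonist-driven VDR signalling is scored in VDR-bla cells: 3 nM final 1alpha,25-dihydroxyvitamin D3 plus compound, 16 h at 37C, then beta-lactamase detection by FRET substrate fluorescence after 2 h.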

[20] = target: Bile acid receptor (Homo sapiens) (UniProt Q96RI1); test: qHTS assay to identify small molecule antagonists of the farnesoid-X-receptor (FXR) signaling pathway (AID 743217; active = well fitted inhibition curve with a large enough effect in the signal ratio in the repeat runs, not every such curve was filed as active; the % refers to the signal ratio)
In short: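 FXR-UAS-bla HEK 293T cells pre-incubated 5 h at 37 °C, then exposed to compounds with chenodeoxycholic acid (50 uM final) for 16 h at 37 °C. Beta-lactamase reporter read by LiveBLAzer B/G FRET substrate fluorescence after 2 h at room temperature.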

Measured: Potency

Sequence of Aryl hydrocarbon receptor (Homo sapiens) (P35869 whole entry, looked up): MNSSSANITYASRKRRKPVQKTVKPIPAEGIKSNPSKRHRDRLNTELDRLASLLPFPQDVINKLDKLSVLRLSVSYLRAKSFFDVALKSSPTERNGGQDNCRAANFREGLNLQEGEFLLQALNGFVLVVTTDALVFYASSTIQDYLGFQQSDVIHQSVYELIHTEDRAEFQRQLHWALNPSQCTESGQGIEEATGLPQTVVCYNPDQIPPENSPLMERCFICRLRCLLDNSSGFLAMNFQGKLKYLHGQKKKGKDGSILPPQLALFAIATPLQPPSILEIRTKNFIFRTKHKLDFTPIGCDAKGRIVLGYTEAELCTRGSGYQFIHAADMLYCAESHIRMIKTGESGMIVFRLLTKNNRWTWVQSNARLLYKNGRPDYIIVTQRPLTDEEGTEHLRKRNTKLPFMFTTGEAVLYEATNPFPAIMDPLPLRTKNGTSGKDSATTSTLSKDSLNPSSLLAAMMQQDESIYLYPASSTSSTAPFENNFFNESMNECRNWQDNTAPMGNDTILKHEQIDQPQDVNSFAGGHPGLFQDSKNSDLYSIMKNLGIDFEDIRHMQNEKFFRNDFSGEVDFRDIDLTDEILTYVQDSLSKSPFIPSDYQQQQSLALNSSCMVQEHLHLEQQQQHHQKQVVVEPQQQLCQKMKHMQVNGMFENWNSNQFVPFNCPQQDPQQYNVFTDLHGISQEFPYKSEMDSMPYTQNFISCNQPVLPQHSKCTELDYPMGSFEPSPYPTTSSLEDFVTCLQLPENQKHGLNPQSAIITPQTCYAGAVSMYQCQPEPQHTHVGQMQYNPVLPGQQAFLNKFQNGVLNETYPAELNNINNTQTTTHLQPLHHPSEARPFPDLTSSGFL
Sequence of Peroxisome proliferator-activated receptor gamma (Homo sapiens) (P37231 whole entry, looked up): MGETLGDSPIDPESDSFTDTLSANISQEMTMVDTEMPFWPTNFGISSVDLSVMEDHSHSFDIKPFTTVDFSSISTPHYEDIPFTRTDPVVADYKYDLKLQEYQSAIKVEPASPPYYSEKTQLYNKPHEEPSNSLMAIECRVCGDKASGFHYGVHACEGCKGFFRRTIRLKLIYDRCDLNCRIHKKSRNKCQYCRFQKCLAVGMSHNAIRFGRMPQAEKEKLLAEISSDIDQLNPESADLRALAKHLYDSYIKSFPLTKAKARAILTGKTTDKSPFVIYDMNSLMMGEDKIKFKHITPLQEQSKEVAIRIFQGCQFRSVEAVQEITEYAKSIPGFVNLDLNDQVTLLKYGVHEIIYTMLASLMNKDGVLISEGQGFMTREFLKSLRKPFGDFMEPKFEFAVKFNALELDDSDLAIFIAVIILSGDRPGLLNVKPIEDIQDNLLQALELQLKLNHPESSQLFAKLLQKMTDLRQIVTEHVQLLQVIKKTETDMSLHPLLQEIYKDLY
Sequence of Peroxisome proliferator-activated receptor delta (Homo sapiens) (Q03181 whole entry, looked up): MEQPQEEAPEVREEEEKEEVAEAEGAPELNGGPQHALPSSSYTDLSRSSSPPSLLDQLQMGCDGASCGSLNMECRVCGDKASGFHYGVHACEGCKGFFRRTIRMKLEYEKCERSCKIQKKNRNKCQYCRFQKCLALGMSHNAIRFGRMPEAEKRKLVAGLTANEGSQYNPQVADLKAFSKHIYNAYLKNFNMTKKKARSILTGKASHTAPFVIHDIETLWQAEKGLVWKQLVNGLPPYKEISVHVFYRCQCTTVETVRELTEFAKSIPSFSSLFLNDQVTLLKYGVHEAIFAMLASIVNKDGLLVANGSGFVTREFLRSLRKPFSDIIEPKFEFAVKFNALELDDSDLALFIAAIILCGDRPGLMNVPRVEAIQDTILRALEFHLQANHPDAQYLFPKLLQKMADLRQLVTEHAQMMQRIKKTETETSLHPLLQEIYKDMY
Sequence of Vitamin D3 receptor (Homo sapiens) (P11473 whole entry, looked up): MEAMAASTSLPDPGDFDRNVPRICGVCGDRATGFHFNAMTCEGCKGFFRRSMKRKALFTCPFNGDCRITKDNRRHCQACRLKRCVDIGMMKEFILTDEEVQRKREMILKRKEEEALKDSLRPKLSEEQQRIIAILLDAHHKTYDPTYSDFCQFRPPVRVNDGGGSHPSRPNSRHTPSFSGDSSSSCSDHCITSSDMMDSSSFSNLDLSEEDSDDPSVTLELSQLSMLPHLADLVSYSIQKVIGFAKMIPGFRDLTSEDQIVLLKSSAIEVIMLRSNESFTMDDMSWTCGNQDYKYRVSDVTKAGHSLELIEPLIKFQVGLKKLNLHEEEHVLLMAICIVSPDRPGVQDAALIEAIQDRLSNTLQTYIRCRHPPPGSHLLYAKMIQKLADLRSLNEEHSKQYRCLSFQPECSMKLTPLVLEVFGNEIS
Sequence of Bile acid receptor (Homo sapiens) (Q96RI1 whole entry, looked up): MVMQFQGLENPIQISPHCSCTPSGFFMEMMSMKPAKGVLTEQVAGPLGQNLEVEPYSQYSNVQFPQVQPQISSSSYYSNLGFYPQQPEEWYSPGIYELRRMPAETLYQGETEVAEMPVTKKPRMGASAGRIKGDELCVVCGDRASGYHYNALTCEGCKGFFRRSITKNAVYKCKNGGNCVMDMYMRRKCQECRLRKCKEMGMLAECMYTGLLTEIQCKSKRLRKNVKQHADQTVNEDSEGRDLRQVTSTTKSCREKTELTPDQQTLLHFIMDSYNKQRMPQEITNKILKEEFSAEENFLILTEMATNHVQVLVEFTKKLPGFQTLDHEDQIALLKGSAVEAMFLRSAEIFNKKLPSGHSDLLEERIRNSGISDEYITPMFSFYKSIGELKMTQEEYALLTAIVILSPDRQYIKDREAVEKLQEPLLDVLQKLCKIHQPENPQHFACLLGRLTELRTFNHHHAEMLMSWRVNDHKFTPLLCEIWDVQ

OCCCCCO
not listed: [15] | [16] | [17] | [18] | [19] | [20]
inactive: all other assays above

CCCCCCCCCCCCSC
not listed: [6] | [12] | [18] | [19] | [20]
inactive: all other assays above

CCCC[N+](C)(CCCC)CCCC
not listed: [8] | [9] | [13] | [17] | [20]
inactive: all other assays above

Clc1cc(Cl)cc(Cl)c1
not listed: [5] | [11] | [17] | [20]
inactive: all other assays above

c1ccc(CCc2ccccc2)cc1
not listed: [6] | [15]
inactive: all other assays above

CO[C@@]1(NC(=O)CSC[C@@H](N)C(=O)O)C(=O)N2C(C(=O)O)=C(CSc3nnnn3C)CS[C@@H]21
not listed: [6] | [10] | [12] | [18]
inactive: all other assays above

CC(CO)(CO)[N+](=O)[O-]
not listed: [8] | [9] | [12] | [19]
inactive: all other assays above

Cc1ccc(C(=O)Nc2ccc(S(=O)(=O)O)c3cc(S(=O)(=O)O)cc(S(=O)(=O)O)c23)cc1NC(=O)c1cccc(NC(=O)Nc2cccc(C(=O)Nc3cc(C(=O)Nc4ccc(S(=O)(=O)O)c5cc(S(=O)(=O)O)cc(S(=O)(=O)O)c45)ccc3C)c2)c1
not listed: [15] | [17] | [20]
inactive: all other assays above

C=CC(C)(CCC=C(C)C)OC(=O)CC (stereo not given)
not listed: [5] | [10] | [12]
inactive: all other assays above

[K+]
not listed: [4] | [5] | [19]
inactive: all other assays above

CC(C)c1ccc2ncccc2c1
not listed: [4] | [5] | [16] | [18] | [19]
inactive: all other assays above

CC(C)(C)C(=O)c1ccccc1
not listed: [4] | [5] | [13] | [15] | [19]
inactive: all other assays above

Nc1ccn([C@@H]2O[C@H](CO)[C@@H](O)C2O)c(=O)n1 (stereo not given in full)
not listed: [5] | [6] | [19]
inactive: all other assays above

CCOCC(C)O (stereo not given)
not listed: [3] | [19]
inactive: all other assays above

Nc1ccccn1
not listed: [4] | [5] | [6] | [10] | [12] | [17] | [19] | [20]
inactive: all other assays above

C=COC(=O)C(C)(CC)CCC(C)C (stereo not given)
not listed: [3] | [9] | [14] | [19]
inactive: all other assays above

Cc1ccccc1N=C(N)N=C(N)N
not listed: [5] | [8] | [13] | [17] | [19] | [20]
inactive: all other assays above

CC(C)CCCO
not listed: [5] | [8] | [11] | [17]
inactive: all other assays above

C[N+](C)(CCOc1ccccc1)Cc1cccs1
not listed: [4] | [5] | [11] | [17] | [20]
inactive: all other assays above

C[C@H]1[C@H](NC(=O)/C(=N/OC(C)(C)C(=O)O)c2csc(N)n2)C(=O)N1S(=O)(=O)O (stereo in doubt)
not listed: [4] | [5] | [9] | [10] | [12] | [18] | [19]
inactive: all other assays above

CC1(C)[C@@H]2CC[C@@]1(C)[C@H](O)C2
not listed: [4] | [5] | [8] | [13] | [17] | [18] | [19] | [20]
inactive: all other assays above

CCC(C)(CN(C)C)OC(=O)c1ccccc1 (stereo not given)
inactive: [1] | [2] | [3] | [15] | [6] | [7] | [8] | [16] | [11] | [14] | [18]

CCCCCCCCCCCCCCC(=O)O
not listed: [5] | [6] | [10] | [11] | [17] | [18] | [20]
inactive: all other assays above

C=C(C)C(=O)OCCOCCOCCOCCOC(=O)C(=C)C
not listed: [4] | [5] | [6] | [10] | [12] | [15] | [19]
inactive: all other assays above

CC[N+](CC)(CC)CCOc1cccc(OCC[N+](CC)(CC)CC)c1OCC[N+](CC)(CC)CC
not listed: [4] | [5] | [17] | [18] | [19] | [20]
inactive: all other assays above

c1coc(CNc2ncnc3nc[nH]c23)c1
not listed: [5] | [6] | [17] | [19] | [20]
inactive: all other assays above
